# Measured values taken from PubChem BioAssay (EPA / NIEHS).
# Calls of active or inactive are those of the source. Rule for the calls: active = hit-call score of the fitted dose curve at least 0.9, where 1 is the maximum; inactive = score below 0.9.
# Experiments:
# Conditions in all cases: mRNA level, 48 h; actives raise or lower the signal
# [1] = read-out: Lipase C (LIPC), LIPC (gene 3990); assay: LTEA_HepaRG_LIPC: Life Technologies and Expression Analysis (LTEA) Assay for Lipase C (LIPC) using HepaRG (AID 2283514)
# Method in brief: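 HepaRG cells, 48 h after plating, treated in duplicate for 48 h in serum-free induction medium over 8 half-log concentrations from 100 uM, 0.5% DMSO. LIPC mRNA by TaqMan qRT-PCR normalized to ACTB/GAPDH/POLR2A; bidirectional fit versus DMSO.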
# [2] = read-out: Lipoprotein lipase (LPL), LPL (gene 4023); assay: LTEA_HepaRG_LPL: Life Technologies and Expression Analysis (LTEA) Assay for Lipoprotein lipase (LPL) using HepaRG (AID 2283515)
# Method in brief: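 Differentiated HepaRG cells, plated 48 h, then exposed 48 h in serum-free induction medium to 8 concentrations (top 100 uM, half-log steps) in 0.5% DMSO, duplicate. LPL mRNA measured by qRT-PCR, normalized to ACTB, GAPDH and POLR2A.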
# [3] = read-out: MicroRNA 122 (MIR122), gene 406906; assay: LTEA_HepaRG_MIR122: Life Technologies and Expression Analysis (LTEA) Assay for MicroRNA 122 (MIR122) using HepaRG (AID 2283516); note: the transcript read is the microRNA miR-122
# Method in brief: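 HepaRG plated 48 h, switched to serum-free induction medium, then treated in duplicate for 48 h (100 uM top, half-log steps, 0.5% DMSO vehicle). RNA isolated, qRT-PCR performed, concentration-response fitted both directions relative to DMSO.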
# [4] = read-out: matrix metalloproteinase-10 (MMP10), MMP10 (gene 4319); assay: LTEA_HepaRG_MMP10: Life Technologies and Expression Analysis (LTEA) Assay for matrix metalloproteinase-10 (MMP10) using HepaRG (AID 2283517)
# Method in brief: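 Differentiated HepaRG cells in serum-free induction medium exposed 48 h in duplicate to 8-point half-log series up to 100 uM in 0.5% DMSO. mRNA quantified by qRT-PCR, normalised to ACTB, GAPDH, POLR2A; bidirectional fit versus DMSO.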
# MYC, MYC (gene 4609) = assay: LTEA_HepaRG_MYC: Life Technologies and Expression Analysis (LTEA) Assay for MYC using HepaRG (AID 2283518)
# Method in brief: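 Differentiated HepaRG cells exposed 48 h in serum-free induction medium to 8 concentrations (top 100 uM, half-log steps; 0.5% DMSO), duplicate. MYC mRNA measured by Fluidigm qRT-PCR, normalized to ACTB, GAPDH, POLR2A; bidirectional fit versus DMSO.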
# [5] = read-out: matrix metalloproteinase-3 (MMP3), MMP3 (gene 4314); assay: LTEA_HepaRG_MMP3: Life Technologies and Expression Analysis (LTEA) Assay for matrix metalloproteinase-3 (MMP3) using HepaRG (AID 2283519)
# Method in brief: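 HepaRG cells (~100,000/well) in serum-free induction medium were dosed in duplicate for 48 h with an 8-point half-log series from 100 uM, 0.5% DMSO. MMP3 mRNA was quantified by Fluidigm TaqMan qRT-PCR, normalized to three housekeeping genes.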
# [6] = read-out: Paternally Expressed 10 (PEG10), PEG10 (gene 23089); assay: LTEA_HepaRG_PEG10: Life Technologies and Expression Analysis (LTEA) Assay for Paternally Expressed 10 (PEG10) using HepaRG (AID 2283520)
# Method in brief: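 HepaRG, 48 h post-plating → serum-free induction medium → 48 h chemical exposure (duplicate, 8-pt, max 100 uM, half-log, 0.5% DMSO) → lysis in RLT → TaqMan qRT-PCR for PEG10, ACTB/GAPDH/POLR2A normalisation.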
# [7] = read-out: Phosphatase and tensin (PTEN), PTEN (gene 5728); assay: LTEA_HepaRG_PTEN: Life Technologies and Expression Analysis (LTEA) Assay for Phosphatase and tensin (PTEN) using HepaRG (AID 2283523)
# Method in brief: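 HepaRG cells, 48 h after plating, exposed in duplicate for 48 h in serum-free induction medium to 8 half-log concentrations up to 100 uM (0.5% DMSO). PTEN mRNA by qRT-PCR, normalized to ACTB, GAPDH, POLR2A; bidirectional fit versus DMSO.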
# [8] = read-out: solute carrier (SLC22A1), SLC22A1 (gene 6580); assay: LTEA_HepaRG_SLC22A1: Life Technologies and Expression Analysis (LTEA) Assay for solute carrier (SLC22A1) using HepaRG (AID 2283524)
# Method in brief: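 Differentiated human HepaRG cells in serum-free induction medium, exposed 48 h in duplicate to 8-point half-log series from 100 µM top in 0.5% DMSO. SLC22A1 mRNA by TaqMan qRT-PCR normalized to ACTB, GAPDH, POLR2A; bidirectional fit versus DMSO.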
# [9] = read-out: Pyruvate Dehydrogenase Kinase 4 (PDK4), PDK4 (gene 5166); assay: LTEA_HepaRG_PDK4: Life Technologies and Expression Analysis (LTEA) Assay for Pyruvate Dehydrogenase Kinase 4 (PDK4) using HepaRG (AID 2283525)
# Method in brief: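 HepaRG cells plated 48 h, then switched to serum-free induction medium and exposed in duplicate for 48 h to 8 half-log concentrations from 100 uM in 0.5% DMSO. PDK4 mRNA measured by qRT-PCR, normalized to ACTB, GAPDH and POLR2A; bidirectional fit versus DMSO.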
# [10] = read-out: NAD(P)H dehydrogenase [quinone] 1 (NQO1), NQO1 (gene 1728); assay: LTEA_HepaRG_NQO1: Life Technologies and Expression Analysis (LTEA) Assay for NAD(P)H dehydrogenase [quinone] 1 (NQO1) using HepaRG (AID 2283526)
# Method in brief: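 HepaRG, 48 h post-plating → serum-free induction medium → test chemical 48 h (duplicate, 100 uM top, half-log x8, 0.5% DMSO) → RNA isolation → qRT-PCR, ACTB/GAPDH/POLR2A normalization; bidirectional curve fit vs DMSO baseline.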
# [11] = read-out: Nuclear factor erythroid 2-related factor 2 (Homo sapiens) (UniProt Q16236); assay: LTEA_HepaRG_NFE2L2: Life Technologies and Expression Analysis (LTEA) Assay for Nuclear factor erythroid 2-related factor 2 (NFE2L2) Transcription Factor using HepaRG (AID 2283527)
# Method in brief: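 Differentiated human HepaRG cells, serum-free induction medium, exposed 48 h in duplicate to eight half-log concentrations up to 100 uM in 0.5% DMSO. NFE2L2 mRNA by Fluidigm TaqMan qRT-PCR, normalised to ACTB, GAPDH, POLR2A; bidirectional change versus DMSO.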
# [12] = read-out: succinate dehydrogenase complex iron sulfur subunit B (SDHB), SDHB (gene 6390); assay: LTEA_HepaRG_SDHB: Life Technologies and Expression Analysis (LTEA) Assay for succinate dehydrogenase complex iron sulfur subunit B (SDHB) using HepaRG (AID 2283528)
# Method in brief: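 SDHB transcript level read by TaqMan qRT-PCR, housekeeping-normalised (ACTB, GAPDH, POLR2A), after 48 h chemical treatment of plated HepaRG cells; eight concentrations top 100 uM, half-log steps, 0.5% DMSO, duplicates; fitted both directions against DMSO.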
# [13] = read-out: Signal transducer and activator of transcription 3 (Homo sapiens) (UniProt P40763); assay: LTEA_HepaRG_STAT3: Life Technologies and Expression Analysis (LTEA) Assay for Signal transducer and activator of transcription (STAT3) using HepaRG (AID 2283529)
# Method in brief: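 Differentiated HepaRG cells, serum-free induction medium, dosed 48 h in duplicate, 8 half-log concentrations from 100 uM in 0.5% DMSO. STAT3 mRNA by qRT-PCR, normalised to ACTB, GAPDH, POLR2A; bidirectional fit versus DMSO.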
# [14] = read-out: solute carrier (SLCO1B1), SLCO1B1 (gene 10599); assay: LTEA_HepaRG_SLCO1B1: Life Technologies and Expression Analysis (LTEA) Assay for solute carrier (SLCO1B1) using HepaRG (AID 2283530)
# Method in brief: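 Differentiated human HepaRG cells were exposed for 48 h in serum-free induction medium to eight half-log concentrations, top 100 uM, in 0.5% DMSO. SLCO1B1 mRNA was measured by qRT-PCR, normalized to ACTB, GAPDH and POLR2A, and fitted bidirectionally against DMSO.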
# [15] = read-out: sulfotransferase 2A1 (SULT2A1), SULT2A1 (gene 6822); assay: LTEA_HepaRG_SULT2A1: Life Technologies and Expression Analysis (LTEA) Assay for sulfotransferase 2A1 (SULT2A1) using HepaRG (AID 2283531)
# Method in brief: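 HepaRG human liver cells, 48 h exposure in serum-free induction medium to 8 half-log concentrations topping at 100 µM (0.5% DMSO), duplicate wells. SULT2A1 mRNA measured by TaqMan qRT-PCR, normalized to ACTB/GAPDH/POLR2A; bidirectional fit against DMSO.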
# [16] = read-out: Transforming Growth Factor (TGFA), TGFA (gene 7039); assay: LTEA_HepaRG_TGFA: Life Technologies and Expression Analysis (LTEA) Assay for Transforming Growth Factor (TGFA) using HepaRG (AID 2283532)
# Method in brief: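 Differentiated HepaRG cells exposed 48 hours in serum-free induction medium, 0.5% DMSO vehicle, 8-point half-log series from 100 uM, in duplicate. TGFA mRNA by TaqMan qRT-PCR, normalised to ACTB, GAPDH, POLR2A; bidirectional fit versus DMSO.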
# [17] = read-out: Nuclear factor NF-kappa-B p105 subunit (Homo sapiens) (UniProt P19838); assay: LTEA_HepaRG_NFKB1: Life Technologies and Expression Analysis (LTEA) Assay for Nuclear Factor Kappa B Subunit 1 (NFKB1) using HepaRG (AID 2283521)
# Method in brief: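 NFKB1 transcript was measured by TaqMan qRT-PCR on Fluidigm arrays, normalised to three housekeeping genes and fitted in both directions against 0.5% DMSO. HepaRG cells were dosed in duplicate for 48 h in serum-free induction medium, eight half-log steps from 100 uM.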
# [18] = read-out: Protein phosphatase 2A (PPP2R4), PTPA (gene 5524); assay: LTEA_HepaRG_PPP2R4: Life Technologies and Expression Analysis (LTEA) Assay for Protein phosphatase 2A (PPP2R4) using HepaRG (AID 2283522)
# Method in brief: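 Readout is PPP2R4 transcript level by microfluidic qRT-PCR after 48 h chemical treatment of human HepaRG liver cells. Concentrations spanned 100 uM downward in half-log steps; gain or loss of signal was fitted relative to DMSO.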
# Sequence of Nuclear factor erythroid 2-related factor 2 (Homo sapiens) (Q16236 whole entry, looked up): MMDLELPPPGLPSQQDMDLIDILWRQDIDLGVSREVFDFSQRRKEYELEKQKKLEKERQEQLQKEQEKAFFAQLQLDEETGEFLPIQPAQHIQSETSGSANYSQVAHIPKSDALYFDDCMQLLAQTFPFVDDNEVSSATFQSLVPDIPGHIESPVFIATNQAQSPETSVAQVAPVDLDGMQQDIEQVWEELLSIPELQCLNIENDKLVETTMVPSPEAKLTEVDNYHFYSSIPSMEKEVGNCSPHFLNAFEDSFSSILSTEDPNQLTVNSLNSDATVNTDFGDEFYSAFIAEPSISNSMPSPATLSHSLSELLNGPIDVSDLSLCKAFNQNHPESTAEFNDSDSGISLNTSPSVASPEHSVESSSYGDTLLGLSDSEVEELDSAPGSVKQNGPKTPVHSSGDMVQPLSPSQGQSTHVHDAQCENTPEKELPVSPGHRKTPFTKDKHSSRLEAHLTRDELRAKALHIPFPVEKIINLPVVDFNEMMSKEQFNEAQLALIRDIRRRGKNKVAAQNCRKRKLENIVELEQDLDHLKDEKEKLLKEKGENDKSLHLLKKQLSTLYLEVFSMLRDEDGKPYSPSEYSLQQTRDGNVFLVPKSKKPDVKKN
# Sequence of Signal transducer and activator of transcription 3 (Homo sapiens) (P40763 whole entry, looked up): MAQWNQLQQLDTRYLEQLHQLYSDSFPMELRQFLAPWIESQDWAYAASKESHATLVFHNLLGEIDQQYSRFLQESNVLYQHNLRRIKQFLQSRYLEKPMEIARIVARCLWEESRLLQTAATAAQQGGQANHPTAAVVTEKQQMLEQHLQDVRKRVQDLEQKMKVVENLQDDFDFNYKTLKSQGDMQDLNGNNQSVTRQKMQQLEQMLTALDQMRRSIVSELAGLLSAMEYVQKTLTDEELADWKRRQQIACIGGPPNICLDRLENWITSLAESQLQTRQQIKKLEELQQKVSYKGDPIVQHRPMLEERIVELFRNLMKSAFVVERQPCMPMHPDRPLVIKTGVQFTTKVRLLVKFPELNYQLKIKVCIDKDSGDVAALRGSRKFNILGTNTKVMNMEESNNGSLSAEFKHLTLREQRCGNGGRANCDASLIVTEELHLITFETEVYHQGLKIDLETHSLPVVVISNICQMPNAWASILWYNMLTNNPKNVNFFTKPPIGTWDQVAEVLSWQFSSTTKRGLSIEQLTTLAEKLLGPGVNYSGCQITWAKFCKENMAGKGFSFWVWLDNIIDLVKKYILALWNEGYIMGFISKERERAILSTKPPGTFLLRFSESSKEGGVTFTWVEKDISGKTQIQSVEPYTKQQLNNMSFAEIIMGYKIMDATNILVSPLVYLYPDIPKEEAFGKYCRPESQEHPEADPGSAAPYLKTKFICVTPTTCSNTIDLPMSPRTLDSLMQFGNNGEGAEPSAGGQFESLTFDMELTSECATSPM
# Sequence of Nuclear factor NF-kappa-B p105 subunit (Homo sapiens) (P19838 whole entry, looked up): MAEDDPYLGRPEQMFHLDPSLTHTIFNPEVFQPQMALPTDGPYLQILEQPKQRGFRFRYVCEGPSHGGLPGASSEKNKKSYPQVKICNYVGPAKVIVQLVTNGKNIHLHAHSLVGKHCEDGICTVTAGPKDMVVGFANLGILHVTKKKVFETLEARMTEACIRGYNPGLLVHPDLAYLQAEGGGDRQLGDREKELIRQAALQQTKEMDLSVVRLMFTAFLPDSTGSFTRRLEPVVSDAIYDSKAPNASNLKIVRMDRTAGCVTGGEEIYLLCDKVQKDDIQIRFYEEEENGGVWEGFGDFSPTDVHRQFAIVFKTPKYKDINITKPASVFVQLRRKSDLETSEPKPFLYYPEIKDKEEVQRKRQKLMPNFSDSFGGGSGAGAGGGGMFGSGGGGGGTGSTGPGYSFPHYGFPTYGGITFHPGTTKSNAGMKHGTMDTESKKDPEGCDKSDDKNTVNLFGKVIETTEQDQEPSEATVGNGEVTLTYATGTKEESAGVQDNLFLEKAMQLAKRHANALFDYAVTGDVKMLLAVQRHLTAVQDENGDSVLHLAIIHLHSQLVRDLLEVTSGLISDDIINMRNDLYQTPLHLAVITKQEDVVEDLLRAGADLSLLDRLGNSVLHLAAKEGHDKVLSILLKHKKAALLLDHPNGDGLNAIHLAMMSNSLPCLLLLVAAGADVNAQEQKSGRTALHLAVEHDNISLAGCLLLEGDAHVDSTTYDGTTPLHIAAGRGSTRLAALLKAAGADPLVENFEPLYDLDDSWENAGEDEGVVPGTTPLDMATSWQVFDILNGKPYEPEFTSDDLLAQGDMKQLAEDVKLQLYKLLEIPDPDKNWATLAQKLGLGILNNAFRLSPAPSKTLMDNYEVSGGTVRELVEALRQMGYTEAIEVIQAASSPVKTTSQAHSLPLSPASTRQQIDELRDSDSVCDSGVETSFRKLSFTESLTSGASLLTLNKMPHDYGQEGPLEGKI
smiles,measurement,setting,value
CCCC(=O)OCCC(C)C,outcome,[1],inactive
same,outcome,[2],inactive
same,outcome,[3],inactive
same,outcome,[4],inactive
same,outcome,"MYC, MYC (gene 4609)",inactive
same,outcome,[5],inactive
same,outcome,[6],inactive
same,outcome,[7],inactive
same,outcome,[8],inactive
same,outcome,[9],inactive
same,outcome,[10],inactive
same,outcome,[11],inactive
same,outcome,[12],inactive
same,outcome,[13],inactive
same,outcome,[14],inactive
same,outcome,[15],inactive
same,outcome,[16],inactive
CC[C@H](NC(=O)c1cc(F)ccc1NS(=O)(=O)c1cccc2cccnc12)c1ccccc1,AC50,[1],20.1 µM (active)
same,outcome,[2],inactive
same,AC50,[3],47.8 µM (active)
same,outcome,[4],inactive
same,outcome,"MYC, MYC (gene 4609)",inactive
same,outcome,[5],inactive
same,AC50,[6],19.1 µM (active)
same,outcome,[17],inactive
same,outcome,[18],inactive
same,outcome,[7],inactive
same,AC50,[8],50.8 µM (active)
same,outcome,[9],inactive
same,outcome,[10],inactive
same,outcome,[11],inactive
same,outcome,[12],inactive
same,outcome,[13],inactive
same,AC50,[14],77.6 µM (active)
same,AC50,[15],84.8 µM (active)
same,outcome,[16],inactive
NCc1cccc(C2CCN(C(=O)c3ccc(C#Cc4ccccc4F)o3)CC2)c1,AC50,[1],76.6 µM (active)
same,outcome,[2],inactive
same,AC50,[3],97.8 µM (active)
same,outcome,[4],inactive
same,outcome,"MYC, MYC (gene 4609)",inactive
same,outcome,[5],inactive
same,AC50,[6],24.7 µM (active)
same,outcome,[18],inactive
same,outcome,[7],inactive
same,AC50,[8],92.6 µM (active)
same,AC50,[9],64.9 µM (active)
same,outcome,[10],inactive
same,outcome,[11],inactive
same,outcome,[12],inactive
same,outcome,[13],inactive
same,AC50,[14],88.5 µM (active)
same,AC50,[15],92.9 µM (active)
same,outcome,[16],inactive
